Screening results: PubChem BioAssay, National Center for Advancing Translational Sciences (NCATS)
In the library only some 3.1% were active in any assay of this set; here they are far more common.
Tau FP inhib: qHTS for Inhibitors of Tau Fibril Formation, Fluorescence Polarization. Microtubule-associated protein tau (Homo sapiens), P10636. K18 P301L tau heparin fibrillization, Alexa594 FP, 6 h. 280,000 tested, 0.39% active. Potency, µM (titrated, usually from 57.7 µM), most hits filed as inhibitors; further: nearly all actives have a fitted effect of over 55% in size
Target sequence (P10636 561-689 P618L limits assumed): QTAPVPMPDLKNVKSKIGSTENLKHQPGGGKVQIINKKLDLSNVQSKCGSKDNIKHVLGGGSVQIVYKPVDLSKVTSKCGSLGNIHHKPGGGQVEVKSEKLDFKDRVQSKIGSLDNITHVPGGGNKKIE
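Compound effects on tau fibrillization are measured by Alexa 594 fluorescence polarization (ex 555, em 632 nm). K18 P301L tau is used at 15 uM with 0.24 uM labeled tracer, and 20 uM heparin induces aggregation over 6 hr at 37 C.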
Tau fluor cs: Counterscreen qHTS for Inhibitors of Tau Fibril Formation, Fluorescence Polarization | AID 1463, 2008 | Potency, µM (doses to about 57.7 µM) | 280,000 tested, 0.93% active | tau K18 P301L Alexa594 fluorescence, heparin fibrillization; further: nearly all actives have a fitted effect of over 55% in size
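Human K18 P301L tau (15 uM unlabeled plus 0.24 uM Alexa 594-labeled, final) in 100 mM sodium acetate pH 7 was mixed with compound and 20 uM heparin and incubated 6 hr at 37 C.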
TR SRC2 fluor cs: Total Fluorescence Counterscreen for Inhibitors of the Interaction of Thyroid Hormone Receptor and Steroid Receptor Coregulator 2; TRb/SRC2 Texas Red total fluorescence interference; Potency, µM (series often up to 106 µM); 280,000 tested, 0.29% active; active means well fitted curve in either direction with a large enough effect; inconclusive means small, poorly fitted or top-dose-only effect
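Human TRβ ligand-binding domain (0.6 uM) and Texas Red SRC2 peptide (20 nM) in Tris buffer with 1 uM T3 and 5% DMSO were incubated with pinned compound for 5 hr at ambient temperature. Total fluorescence was computed as S + 2P (555/632 nm).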
Tau fibril ThT: qHTS for Inhibitors of Tau Fibril Formation, Thioflavin T Binding. recombinant tau K18 P301L (four-repeat tau fragment), heparin-induced fibrillization, ThT fluorescence. Potency, µM (series often up to 57.4 µM), most hits filed as inhibitors. 270,000 tested, 2.1% active. AID 1460, 2008; further: nearly all actives have a fitted effect of over 55% in size
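K18 P301L tau (15 uM + 0.24 uM Alexa 594-tagged), heparin 20 uM, NaOAc pH 7, 6 h 37 C; ThT 30 uM, 1 h RT, ex 450/em 510 nm.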
TRb SRC2 PPI: qHTS for Inhibitors of the Interaction of Thyroid Hormone Receptor and Steroid Receptor Coregulator 2. AID 1469, 2008. TRbeta-SRC2 peptide binding, fluorescence polarization; receptor liganded with 1 µM T3. Thyroid hormone receptor beta (Homo sapiens), P10828. 280,000 tested, 0.065% active. Potency, µM (highest dose often 106 µM), most hits filed as inhibitors; further: nearly all actives have a fitted effect of over 50% in size
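Each compound concentration gave % activity, normalized to unbound and bound Texas Red SRC2 controls, from polarization read after 5 hr ambient incubation with T3-loaded human TRb LBD.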
A number is an active result; - = inactive; ? = inconclusive; . = no result given; [ ] = remark or other dose. Unless noted, the call rests on the fitted dose curve; in most records, active means well fitted curve in the direction sought with a large enough effect; inconclusive means small, poorly fitted or top-dose-only effect, or another doubt; inactive means no such curve, though single readings can be large; an effect the other way counts as inactive or inconclusive.

SMILES	Tau FP inhib	Tau fluor cs	TR SRC2 fluor cs	Tau fibril ThT	TRb SRC2 PPI
COc1ccc(N2C(=O)CC(NCCNc3ccc([N+](=O)[O-])cn3)C2=O)cc1 (configuration not stated)	-	-	-	-	-
CNC(=S)N/N=C/c1ccc(-c2ccc(Cl)c([N+](=O)[O-])c2)o1	-	?	-	?	-
Cc1c(NC(=O)/C(C#N)=C/c2ccc(-c3cccc(Cl)c3)o2)c(=O)n(-c2ccccc2)n1C	-	-	-	12.6µM	-
N#C/C(=C/c1ccc(N2CCCCCC2)o1)c1ccc(Cl)cc1	?	?	-	25.1µM	-
COc1ccc(NS(=O)(=O)c2ccc3[nH]c4c(c3c2)CCCCCC4)cc1	-	5µM[quencher]	-	-	-
COC(=O)c1c(NC(=O)c2cc(=O)c3cc(C)cc(C)c3o2)sc2c1CCC2	-	-	-	-	-
CSc1ncc2c(n1)-c1ccccc1N(Cc1ccc(F)cc1)S2(=O)=O	-	-	-	-	-
COc1cc2c(cc1OC)C(c1cccs1)N(C(=O)c1ccc(S(=O)(=O)N(C)C)cc1)CC2 (configuration not stated)	-	-	-	-	-
O=[N+]([O-])c1ccccc1S(=O)(=O)N1CCN(Cc2cc3c(cc2O)OCO3)CC1	?	11.2µM[quencher]	-	?	-
O=C1C(Cl)=C(NCCCO)C(=O)c2ccccc21	-	-	-	?	-
O=c1ccc2cc3c([nH]c4ccc(Br)cc43)oc-2c1O	?	?	-	14µM	-
Cc1ccc(/C=C/C(=O)c2ccc(O)cc2)cc1	-	-	-	?	-
O=C(NCCn1cc(SCc2ccccc2Cl)c2ccccc21)c1cccs1	?	3.2µM[quencher]	-	-	-
c1cc(Nc2cccc3nccnc23)c2nccnc2c1	-	-	-	5µM	-
COc1ccc(-c2ccc(NS(=O)(=O)c3cc(C)c(C)cc3C)cc2)nn1	?	?	-	-	-
CCOC(=O)C1CCCN(S(=O)(=O)c2cc3c(cc2C)NC(=O)CO3)C1 (configuration not stated)	-	-	-	-	-
COC(=O)c1ccc(C2Nc3cccc4cccc(c34)N2)cc1	?	14µM[quencher]	-	14µM	-
CCOC(=O)C1CCN(C(=O)CSc2n[nH]c(-c3ccccc3Cl)n2)CC1	-	-	-	-	-
Cc1c(Br)c(=O)oc2c(Br)c(O)c(O)cc12	?	?	-	12.6µM	-
Cc1ccc2c(c1C)NC(C(=O)O)C1CC=CC21 (configuration not stated)	?	?	-	11.2µM	-
CNC(=O)c1c(NC(=O)Cc2coc3ccc(C)cc23)sc2c1CCCC2	-	?	?	?	-
CCOc1ccc(N=Nc2ccc(N)cc2N)cc1	.	.	-	.	-
CC(=O)NNc1nc(-c2ccccc2)cs1	?	?	-	18µM	-
Cc1nnc(C)n1/N=C/c1cc(Br)cc(Br)c1O	-	-	-	11.2µM	-
COc1ccc(-c2noc(CSc3nnc(-c4ccncc4)n3-c3ccc(OC)cc3)n2)cc1	-	-	0.251µM[quencher]	?	?
SMILES	Tau FP inhib	Tau fluor cs	TR SRC2 fluor cs	Tau fibril ThT	TRb SRC2 PPI
O=C(COC(=O)c1cc([N+](=O)[O-])ccc1NCCO)c1ccccc1	-	-	100µM[quencher]	-	-
CC(C)=CCC/C(C)=C/C=N/NC(=O)c1ccc([N+](=O)[O-])cc1	-	-	?	?	-
COc1ccc(/C=C\c2onc(C)c2S(=O)(=O)N2CCC(C(=O)Nc3cccc(C)c3C)CC2)cc1	?	-	-	-	-
O=S(=O)(c1ccc(NC(=S)NCCC(c2ccccc2)c2ccccc2)cc1)N1CCOCC1	14.1µM	?	-	-	-
COc1ccc2nc(N3C(=O)/C(=C/c4ccccc4)NC3=S)sc2c1	-	?	-	3.98µM	-
CC(C)c1onc(-c2c(Cl)cccc2Cl)c1COc1ccc(/C=C/c2cccc(C(=O)O)c2)c(Cl)c1	.	.	-	.	?
